In PubChem BioAssay AID1159580 (chemical genetic matrix, 2015):
Out of some 5,500 compounds screened, about 2,000 (36%) were called active. Inconclusive results (about 18%) are left out. Rule as the data show it: active = normalized growth mostly below about 0.91 (no sharp cut-off); inconclusive = no clear call, values can overlap the other calls; inactive = mostly above about 0.92. The list shows a part of the results.

Assay: chemical genetic growth profiling, strain panel (AID 1159580);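 also: tested at 20 µM; growth read once vehicle control cultures reached saturation at 30 °C; 1 = growth at the plate median or of vehicle wells; lower values mean less growth of the strain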
Details: growth OD

Measured: normalized growth

CC(=O)[C@@]1(O)CCC2C3C[C@H](C)C4=CC(=O)C=CC4(C)[C@@]3(F)[C@@H](O)C[C@@]21C (stereo partly drawn)
inactive: S. cerevisiae deletion strains, locus YJR066W, strain TOR1, active compounds read low 0.936 | S. cerevisiae deletion strains, locus YKL009W, strain mrt4, active compounds read low 1.01 | S. cerevisiae deletion strains, locus YKL068W, active compounds read low 1.01 | S. cerevisiae deletion strains, locus YKL085W, strain MDH1 (second series), active compounds read low 1.01 | S. cerevisiae deletion strains, locus YKL085W, strain MDH1, active compounds read low 1.01 | S. cerevisiae deletion strains, locus YKL160W, strain elf1, active compounds read low 0.976 | S. cerevisiae deletion strains, locus YKL190W, strain CNB1, active compounds read low 0.988 | S. cerevisiae deletion strains, locus YKR001C, strain vps1, active compounds read low 0.987 | S. cerevisiae deletion strains, locus YKR026C, strain gcn3, active compounds read low 0.982 | S. cerevisiae deletion strains, locus YKR091W, strain srl3, active compounds read low 0.956 | S. cerevisiae deletion strains, locus YLL001W, strain dnm1, active compounds read low 1.01 | S. cerevisiae deletion strains, locus YLL026W, active compounds read low 0.979 | S. cerevisiae deletion strains, locus YLL041C, strain sdh2, active compounds read low 0.988 | S. cerevisiae deletion strains, locus YLR027C, strain aat2, active compounds read low 0.978 | S. cerevisiae deletion strains, locus YLR039C, strain RIC1, active compounds read low 1.03 | S. cerevisiae deletion strains, locus YLR058C, strain SHM2, active compounds read low 1.01 | S. cerevisiae deletion strains, locus YLR102C, strain apc9, active compounds read low 1 | S. cerevisiae deletion strains, locus YLR113W, strain HOG1, active compounds read low 0.988 | S. cerevisiae deletion strains, locus YLR221C, strain rsa3, active compounds read low 0.968 | S. cerevisiae deletion strains, locus YLR258W, strain gsy2, active compounds read low 0.971 | S. cerevisiae deletion strains, locus YLR262C, strain YPT6 (second series), active compounds read low 0.981 | S. cerevisiae deletion strains, locus YLR262C, strain YPT6, active compounds read low 0.98 | S. cerevisiae deletion strains, locus YLR268W, strain sec22, active compounds read low 0.991 | S. cerevisiae deletion strains, locus YLR320W, strain mms22, active compounds read low 0.962 | S. cerevisiae deletion strains, locus YLR330W, strain CHS5, active compounds read low 1 | S. cerevisiae deletion strains, locus YLR342W, strain FKS1 (second series), active compounds read low 0.992 | S. cerevisiae deletion strains, locus YLR342W, strain FKS1, active compounds read low 0.979 | S. cerevisiae deletion strains, locus YLR357W, strain rsc2, active compounds read low 0.951 | S. cerevisiae deletion strains, locus YLR370C, strain arc18, active compounds read low 0.982 | S. cerevisiae deletion strains, locus YLR371W, strain rom2, active compounds read low 1 | S. cerevisiae deletion strains, locus YLR384C, strain iki3, active compounds read low 0.981 | S. cerevisiae deletion strains, locus YLR418C, strain cdc73, active compounds read low 1.02 | S. cerevisiae deletion strains, locus YML016C, strain PPZ1, active compounds read low 1 | S. cerevisiae deletion strains, locus YML032C, strain rad52, active compounds read low 0.996 | S. cerevisiae deletion strains, locus YML120C, strain ndi1, active compounds read low 0.954 | S. cerevisiae deletion strains, locus YML124C, strain tub3, active compounds read low 1.01 | S. cerevisiae deletion strains, locus YMR058W, strain fet3, active compounds read low 0.983 | S. cerevisiae deletion strains, locus YMR078C, strain ctf18, active compounds read low 1 | S. cerevisiae deletion strains, locus YMR125W, strain sto1, active compounds read low 0.965 | S. cerevisiae deletion strains, locus YMR129W, active compounds read low 0.964 | S. cerevisiae deletion strains, locus YMR205C, strain PFK2, active compounds read low 0.975 | S. cerevisiae deletion strains, locus YMR223W, strain ubp8, active compounds read low 1.04 | S. cerevisiae deletion strains, locus YMR231W, strain pep5, active compounds read low 0.973 | S. cerevisiae deletion strains, locus YMR307W, strain GAS1, active compounds read low 0.976 | S. cerevisiae deletion strains, locus YNL067W, strain RPL9B, active compounds read low 0.993 | S. cerevisiae deletion strains, locus YNL071W, strain lat1, active compounds read low 0.972 | S. cerevisiae deletion strains, locus YNL128W, strain TEP1, active compounds read low 1.01 | S. cerevisiae deletion strains, locus YNL153C, strain GIM3, active compounds read low 0.992 | S. cerevisiae deletion strains, locus YNL183C, strain NPR1, active compounds read low 0.942 | S. cerevisiae deletion strains, locus YNL209W, strain ssb2, active compounds read low 0.98 | S. cerevisiae deletion strains, locus YNL233W, strain BNI4, active compounds read low 1 | S. cerevisiae deletion strains, locus YNL248C, strain rpa49, active compounds read low 0.914 | S. cerevisiae deletion strains, locus YNL250W, strain rad50, active compounds read low 1.03 | S. cerevisiae deletion strains, locus YNL271C, strain bni1, active compounds read low 1.02 | S. cerevisiae deletion strains, locus YNL298W, strain CLA4, active compounds read low 0.999 | S. cerevisiae deletion strains, locus YNL307C, strain MCK1, active compounds read low 1.02 | S. cerevisiae deletion strains, locus YNL322C, strain KRE1 (second series), active compounds read low 0.955 | S. cerevisiae deletion strains, locus YNR049C, strain mso1, active compounds read low 0.951 | S. cerevisiae deletion strains, locus YNR052C, strain pop2, active compounds read low 1.01 | S. cerevisiae deletion strains, locus YOL012C, strain htz1 0.807 | S. cerevisiae deletion strains, locus YOL147C, strain pex11, active compounds read low 1.01 | S. cerevisiae deletion strains, locus YOR001W, strain rrp6, active compounds read low 0.971 | S. cerevisiae deletion strains, locus YOR061W, strain CKA2, active compounds read low 1.01 | S. cerevisiae deletion strains, locus YOR069W, strain VPS5, active compounds read low 1 | S. cerevisiae deletion strains, locus YOR070C, strain gyp1, active compounds read low 0.986 | S. cerevisiae deletion strains, locus YOR080W, strain dia2, active compounds read low 0.975 | S. cerevisiae deletion strains, locus YOR083W, strain WHI5, active compounds read low 0.974 | S. cerevisiae deletion strains, locus YOR106W, strain vam3, active compounds read low 0.977 | S. cerevisiae deletion strains, locus YOR136W, strain idh2, active compounds read low 1 | S. cerevisiae deletion strains, locus YOR144C, strain elg1, active compounds read low 1 | S. cerevisiae deletion strains, locus YOR184W, strain ser1, active compounds read low 1.01 | S. cerevisiae deletion strains, locus YOR231W, strain MKK1, active compounds read low 1 | S. cerevisiae deletion strains, locus YOR265W, strain rbl2, active compounds read low 0.974 | S. cerevisiae deletion strains, locus YOR270C, strain vph1, active compounds read low 0.926 | S. cerevisiae deletion strains, locus YOR290C, strain snf2, active compounds read low 0.944 | S. cerevisiae deletion strains, locus YOR316C, strain cot1, active compounds read low 1.01 | S. cerevisiae deletion strains, locus YPL051W, strain arl3, active compounds read low 0.985 | S. cerevisiae deletion strains, locus YPL055C, strain LGE1, active compounds read low 0.993 | S. cerevisiae deletion strains, locus YPL078C, strain atp4, active compounds read low 0.992 | S. cerevisiae deletion strains, locus YPL106C, strain sse1, active compounds read low 0.922 | S. cerevisiae deletion strains, locus YPL240C, strain hsp82, active compounds read low 0.975 | S. cerevisiae deletion strains, locus YPL256C, strain CLN2, active compounds read low 0.981 | S. cerevisiae deletion strains, locus YPR119W, strain clb2, active compounds read low 1.01 | S. cerevisiae deletion strains, locus YPR141C, strain kar3, active compounds read low 1.01 | S. cerevisiae deletion strains, locus YPR163C, strain tif3, active compounds read low 1.01 | S. cerevisiae deletion strains, locus YPR167C, strain met16, active compounds read low 1.02 | S. cerevisiae deletion strains, strain wtn01, active compounds read low 1.01 | S. cerevisiae strains, strain wild type, active compounds read low 0.987
